D2 ag-1: Beta-Arrestin HTS for Positive Allosteric Modulators of the Human D2 Dopamine Receptor: Agonists. DiscoveRx PathHunter D2 beta-arrestin, luminescence, 90 min; 100% = 57 uM dopamine signal. activation, % (no concentration beside the values). AID 624465, 2012. 360,000 tested, 0.084% active; in the data active = activation above about 40%; inconclusive = between about 15% and that limit
Target sequence (P14416 whole entry, looked up): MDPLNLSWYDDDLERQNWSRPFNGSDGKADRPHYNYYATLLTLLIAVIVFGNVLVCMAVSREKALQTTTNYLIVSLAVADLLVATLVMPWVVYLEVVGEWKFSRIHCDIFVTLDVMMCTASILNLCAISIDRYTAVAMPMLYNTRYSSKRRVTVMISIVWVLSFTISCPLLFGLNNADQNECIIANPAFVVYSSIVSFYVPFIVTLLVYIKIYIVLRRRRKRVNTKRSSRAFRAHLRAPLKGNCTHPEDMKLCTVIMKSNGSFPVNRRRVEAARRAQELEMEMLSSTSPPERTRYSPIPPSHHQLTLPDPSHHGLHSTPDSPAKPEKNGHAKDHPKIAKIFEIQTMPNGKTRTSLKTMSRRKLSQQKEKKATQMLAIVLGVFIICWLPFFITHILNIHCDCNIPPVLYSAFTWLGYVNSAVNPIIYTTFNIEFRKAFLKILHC
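Agonist mode: compounds alone added to overnight-plated D2 PathHunter cells for 90 min at 37 C, with 57 uM final dopamine (EC100) defining full response. Beta-arrestin recruitment detected by chemiluminescent reagent, read after 1 h at ambient temperature.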
D2 antag: HTS Assay for Allosteric Antagonists of the Human D2 Dopamine Receptor: Primary Screen for Antagonists; D(2) dopamine receptor (Homo sapiens), P14416; HEK293 TREx D2 cells, calcium flux, dopamine EC80; inhibition, % at 10 µM; 340,000 tested, 2% active; AID 485344, 2010; in the data active = inhibition above about 30%; inactive = below that, where a call was filed
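Compounds are added to dye-loaded, induced HEK293 T-REx cells coupled to calcium release via D2; after a 3 min kinetic read an EC80 dopamine stimulus is given and fluorescence is recorded for 3 more min.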
D2 ag-2: HTS Assay for Allosteric Agonists of the Human D2 Dopamine Receptor: Primary Screen for Agonists; HEK293 T-REx D2 cells, calcium flux agonist mode; activation, % at 2 µM; 340,000 tested, 0.53% active; AID 485358, 2010;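 active = activation over 3 SD above normal in the single-dose calcium agonist read, cut at about 30% in these data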
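In this primary screen, compounds producing a positive calcium signal within 180 s of addition to tetracycline-induced, force-coupled HEK293 Trex D2 cells are flagged; cells are dye-loaded with a no-wash calcium kit beforehand.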
D2 PAM-1: Beta-Arrestin HTS for Positive Allosteric Modulators of the Human D2 Dopamine Receptor: Potentiators. D(2) dopamine receptor (Homo sapiens), P14416. DiscoveRx D2 beta-arrestin cells, luminescence, 90 min; 100% = 57 uM dopamine signal. potentiation, % (concentration not given with the values). 360,000 tested, 0.23% active. AID 624464, 2012; in the data active = potentiation above about 50%; inconclusive = mostly about 30% to 49%
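D2 cells co-treated with compound plus 50 nM dopamine (EC20) for 90 min at 37 deg C to detect potentiation. Beta-arrestin recruitment was read as enzyme-fragment luminescence after 1 h at ambient temperature. Full response was set by 57 uM dopamine.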
D2 PAM-2: HTS Assay for Positive Allosteric Modulators of the Human D2 Dopamine Receptor: Primary Screen for Potentiators. AID 485347, 2010. HEK293 T-REx D2, calcium flux, EC20 dopamine potentiation. D(2) dopamine receptor (Homo sapiens), P14416. potentiation, % at 10 µM. 340,000 tested, 0.34% active;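 active = potentiation over 3 SD above the plate norm, cut at about 30% in these data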
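Calcium flux readout, no-wash dye, 1 read/s. Inducible HEK293 Trex D2 line, overnight 30 C. Compound alone 180 s (agonist flags), then EC20 dopamine, another 180 s to score potentiation.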
A number is an active result; n = inactive; u = inconclusive; x = no result given. An excerpt weighted towards active compounds, which were near 2.4% of everything screened.

SMILES	D2 ag-1	D2 antag	D2 ag-2	D2 PAM-1	D2 PAM-2
COc1ccccc1N(C)S(=O)(=O)c1ccc(Cl)c(C(=O)NC2=NCCS2)c1	n	n	n	n	n
COc1cc(SC)ccc1C(=O)Nc1nc2ccccc2[nH]1	n	34	n	n	n
CC(=O)NC1CCCC(NC(C)=O)C1 (configuration not stated)	n	x	x	n	x
COc1ccc(C(=O)Nc2nc(C)c(C(C)=O)s2)cc1S(=O)(=O)N1CCOCC1	n	30	n	n	n
O=c1onc(-c2ccccc2Cl)n1-c1ccccc1Cl	40	x	x	58	x
CCOc1ccc(C(=O)Nc2cc(-c3ccccc3)no2)cc1	x	x	n	x	n
CC(=O)N1c2ccccc2C(C)CC12CCCCC2 (configuration not stated)	n	n	n	n	n
O=C(c1ccccc1F)N1CCN(S(=O)(=O)c2ccc3c(c2)OCCO3)CC1	n	n	n	n	n
O=C(CN(C1CCCCC1)S(=O)(=O)c1ccccc1)NCc1ccco1	n	n	n	n	46.5
N/C(=N\OC(=O)c1cccs1)c1ccccc1	n	n	n	u	n
CCOC(=O)c1c(NC(=O)Nc2cccc(Cl)c2)sc(C)c1C	n	n	n	n	n
Cc1cn2c(=O)c(C(=O)N3CCN(c4ccccc4F)CC3)cnc2s1	n	n	n	n	n
CC(C)/C=C1\CC/C(=C\c2ccc(N(C)C)cc2)C1=O	n	n	92	n	n
O=[N+]([O-])c1ccc(NCCNCCOc2nonc2-c2ccccc2)c([N+](=O)[O-])c1	n	x	x	n	x
COc1ccc(C(CNC(=O)C(CCSC)NC(=O)c2ccccc2Cl)N2CCCCC2)cc1 (configuration not stated)	n	41	n	n	n
CCN(CC)C(CNS(=O)(=O)c1ccc(Cl)cc1)c1ccccc1 (configuration not stated)	n	39	n	n	n
COc1cc(C(=O)OC(C)C(=O)N2CCCC2)cc2c1OCCO2 (configuration not stated)	n	67.1	n	n	n
COc1ccc(N2CCN(Cc3cc4c(cc3O)CCC4)CC2)cc1	n	n	n	n	n
Cc1ccc(-c2nnc(Nc3ccc(O)cc3)c3ccccc23)cc1S(=O)(=O)NC(C)(C)CO	x	x	n	x	n
COc1ccc(C)cc1N/C(N)=N/c1nc(C)cc(C)n1	n	n	n	n	n
CC(C)C(N)c1csc(Nc2ccc(C(=O)NCCCO)cn2)n1 (configuration not stated)	n	x	x	n	x
CC(C)Oc1ccc(CNC(=O)c2ccc3nc(SCc4ccc(F)cc4)n(C)c3c2)cc1	x	x	n	x	n
O=C1CN(C(=O)COc2ccc(Cl)cc2)C(c2ccc(F)cc2)c2cc(Cl)ccc2N1 (configuration not stated)	x	x	n	x	n
COc1ccccc1C1CCN(Cc2ccc(Cl)cc2Cl)CC1	n	n	n	n	n
Oc1ccc(-c2ccccc2)cc1CN1CCCCCC1	n	69	n	n	n
SMILES	D2 ag-1	D2 antag	D2 ag-2	D2 PAM-1	D2 PAM-2
O=c1c2sc3ccccc3c2n(Cc2ccccc2F)c(=O)n1-c1ccccc1Cl	x	x	n	x	n
COc1ccc(-c2cc(=O)oc3cc(OCC(=O)NCCCn4ccnc4)ccc23)cc1	n	n	n	n	n
COc1ccc(S(=O)(=O)N2CCC(NC(=O)OCc3c(Cl)cccc3Cl)CC2)cc1	n	35	n	n	n
COc1ccc(NC(=O)/C=C/c2cc(Br)ccc2OC)cc1	n	49	n	n	n
CN(C)c1ccc(NC(=O)CSC2=Nc3ccccc3C3=NC(CC(=O)NCc4ccccc4)C(=O)N23)cc1 (configuration not stated)	x	x	n	x	n
Cc1ccc(C)c(N2CCN(Cc3nnnn3C3CCCCC3)CC2)c1	n	n	n	n	n
Cc1cc(OCC(=O)N(Cc2ccc(N(C)C)cc2)C2CCS(=O)(=O)C2)cc(C)c1Cl (configuration not stated)	x	x	n	x	n
Cc1cc(=O)[nH]c(SCC(=O)Nc2ccc3c(c2)CCC3)c1C#N	n	36	n	n	n
Cc1cccc(NC(=S)N2CCCCC2)c1	n	n	n	n	n
Cc1ccc(S(=O)(=O)NCC(c2cccnc2)N2CCN(Cc3ccccc3)CC2)cc1 (configuration not stated)	n	n	n	n	n
COc1ccc(C(=O)NCc2cn3ccsc3n2)cc1OC	n	n	n	n	33.1
Cn1c(=O)n(Cc2ccccc2)c(=O)c2c1nc1n2CCCN1Cc1ccccc1	n	n	n	n	n
NC(=O)C1CCN(CC(=O)c2c[nH]c3ccc(F)cc23)CC1	n	n	n	n	n
CCOC(=O)c1c(CN2CCCCC2)n(C)c2cc(Br)c(O)c(CN(C)C)c12	n	60	n	n	n
Cc1coc2c1c(C)cc1oc(=O)c(Cc3ccccc3)c(C)c12	n	43	n	n	n
CC(C)c1ccc(NC(=O)c2cc3c(s2)-c2ccccc2SC3)cc1	x	x	n	x	n
COc1cccc(CNC(=O)COCc2cc(-c3ccc4c(c3)OCO4)on2)c1	x	x	n	x	n
COc1ccc(/C(N)=N/OC(=O)c2c(-c3ccccc3Cl)noc2C)cc1OC	u	n	n	56	n
CCOC(=O)CC1C(=O)NCCN1c1nc2ccc(C)cn2c(=O)c1/C=C1\SC(=S)N(CC(C)C)C1=O (configuration not stated)	n	n	104	n	n
O=C(OCC(=O)N1CCCc2ccccc21)c1ccc(S(=O)(=O)C(F)F)cc1	n	42	n	n	n
O=C(COc1ccc(S(=O)(=O)N2CCOCC2)cc1Cl)NCc1ccccn1	n	n	n	n	33.6
O=C(NCc1cccnc1)c1ccc(COc2ccccc2Br)cc1	n	53	n	n	n
C=CCNC(=S)NNC(=O)C(CCC(C)C)CC(C)O (configuration not stated)	n	45	n	n	n
CC(=O)Nc1ccc(NC(=O)C2CCN(S(=O)(=O)c3cccc4nonc34)CC2)cc1	n	n	n	n	n
O=C(CN1C(=O)NC2(CCCC2)C1=O)NCCc1ccc(Cl)cc1Cl	n	n	n	n	n
Cc1cccc(-c2nc(CS(=O)CC(=O)NCc3cccs3)c(C)o2)c1 (configuration not stated)	n	39.1	n	n	n
CCCN(c1ccccc1F)S(=O)(=O)c1cc(-c2cc(C)no2)ccc1C	x	x	n	x	n
CCc1cccc(OCC(=O)Nc2ccc(C)c(S(=O)(=O)N3CCCCCC3)c2)c1	n	31.4	n	n	n

From PubChem BioAssay
